BAZ2B block: BAZ2B (human) inhibition. AlphaScreen BAZ2B-H3K14Ac peptide displacement. Potency, µM (series often up to 114 µM), without a hit: at the top dose activity change, negative = inhibition, usual class: inhibitors. 4.4% of 360,000 active. AID 504333; also: potency is read from the fitted curve at half-maximal effect; % is scaled to controls: 0 for no effect and ±100 for the full control effect; nearly all actives have a fitted effect of over 60% in size
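AlphaScreen displacement of biotin-H3(5-23)K14Ac peptide (50 nM final) from BAZ2B (50 nM final) in PBS pH 7.4, 0.01% Tween-20; complex preformed 30 min RT, then compounds (top 110 uM) 30 min RT, beads 20 min dark.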
HP1b chromo inh: HP1-beta chromodomain-methylated histone interaction inhibition; 0.56% of 390,000 active; P83916; AlphaScreen HP1-beta / biotin-H3K9me3 peptide binding; Potency, µM (titrated, usually from 114 µM), for the others: at the top dose activity change, negative = inhibition, most hits filed as inhibitors; AID 540317; also: potency is read from the fitted curve at half-maximal effect; nearly all actives have a fitted effect of over 70% in size
Target sequence (P83916 whole entry, looked up): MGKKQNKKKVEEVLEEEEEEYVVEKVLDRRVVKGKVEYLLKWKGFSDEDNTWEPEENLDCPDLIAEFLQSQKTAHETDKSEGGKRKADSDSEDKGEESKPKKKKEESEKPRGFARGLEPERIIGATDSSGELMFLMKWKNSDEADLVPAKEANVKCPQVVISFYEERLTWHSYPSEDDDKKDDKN
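AlphaScreen: HP1-beta (50 nM) preformed 30 min with biotin-H3(1-18)K9me3 peptide (50 nM) in PBS pH 7.4, 0.01% Tween-20. Compound added for 30 min at RT, then streptavidin donor/nickel chelate acceptor beads (10 ug/mL) for 30 min.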
PLK1 PBD block: PLK1 (human) polo-box domain binding inhibition. P53350. Plk1 PBD binding of FITC phosphopeptide, fluorescence polarization. 2.8% of 360,000 active. Potency, µM, inactives show max response, negative = inhibition, actives largely listed as inhibitors; also: potency is read from the fitted curve at half-maximal effect; series mostly up to about 57 µM; % is scaled to controls: 0 for no effect and ±100 for the full control effect; nearly all actives have a fitted effect of over 65% in size
Target sequence (P53350 whole entry, looked up, the tested form may be a part): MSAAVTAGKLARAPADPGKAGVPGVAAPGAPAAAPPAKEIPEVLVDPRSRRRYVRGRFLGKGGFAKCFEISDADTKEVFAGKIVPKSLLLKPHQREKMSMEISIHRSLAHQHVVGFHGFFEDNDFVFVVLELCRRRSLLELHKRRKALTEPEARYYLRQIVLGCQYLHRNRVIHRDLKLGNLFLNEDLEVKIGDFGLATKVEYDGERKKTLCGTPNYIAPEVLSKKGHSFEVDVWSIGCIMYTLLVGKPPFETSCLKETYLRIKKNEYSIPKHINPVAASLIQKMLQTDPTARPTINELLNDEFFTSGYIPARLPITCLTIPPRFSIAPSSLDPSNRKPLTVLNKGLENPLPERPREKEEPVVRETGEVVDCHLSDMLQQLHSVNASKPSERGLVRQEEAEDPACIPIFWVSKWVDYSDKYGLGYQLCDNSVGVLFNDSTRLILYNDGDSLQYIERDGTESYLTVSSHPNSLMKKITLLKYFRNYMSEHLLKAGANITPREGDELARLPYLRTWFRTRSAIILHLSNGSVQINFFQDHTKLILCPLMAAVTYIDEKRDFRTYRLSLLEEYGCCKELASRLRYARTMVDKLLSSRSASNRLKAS
G9a block: G9a (human) methyltransferase inhibition | Q96KQ7 | G9a H3K9 monomethylation, AlphaScreen, 2 h | Potency, µM (titrated, usually from 102 µM), for the others: top-dose activity, negative = inhibition, most hits filed as inhibitors | 8.8% of 350,000 active | AID 504332; also: potency is read from the fitted curve at half-maximal effect; % is scaled to controls: 0 for no effect and ±100 for the full control effect; nearly all actives have a fitted effect of over 75% in size
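G9a (20 nM) preincubated 15 min RT with compounds, then 500 nM biotinylated H3K9 peptide and 20 uM SAM added; 2 h RT reaction. Monomethyl-H3K9 product detected by AlphaScreen with anti-H3K9me1 antibody, streptavidin donor and anti-rabbit IgG acceptor beads.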
PI5P4Ka inh: blocks human PI5P4K alpha kinase activity | P48426 | PI5P4Kalpha enzyme, ADP-Glo luminescence, 60 min; hits give low values | max response, % | 1.2% of 330,000 active | AID 652105; active = max response of -50% or lower; inconclusive = between -30% and -50%; inactive = -30% or higher; also: value at the top dose of about 77 µM; % is scaled to controls: 0 for no effect and ±100 for the full control effect
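ADP-Glo luminescence end-point after a 60 min room-temperature kinase reaction. PI5P4Kalpha and substrate in HEPES pH 7.4 buffer with EGTA, 0.1% CHAPS and 5% DMSO; ATP at 5 microM final.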
JMJD2A Tudor inh: blocks the human JMJD2A Tudor domain; O75164; AlphaScreen JMJD2A-Tudor / H3K4me3 peptide binding; Potency, µM (top dose mostly 114 µM), inactives show at the highest dose activity change, negative = inhibition, hits mostly inhibitors; 4.4% of 390,000 active; AID 504339; also: potency is read from the fitted curve at half-maximal effect; % is scaled to controls: 0 for no effect and ±100 for the full control effect; nearly all actives have a fitted effect of over 50% in size
An asterisk follows results filed as active; ? = inconclusive; . = no result shown; [ ] = remark or other dose. This is a sample that favours compounds with a hit; in the whole collection about 12% have one here. Unless noted, calls follow the shape of the dose curve; as a rule, active = well fitted curve in the direction sought with a large enough effect; inconclusive = small, poorly fitted or top-dose-only effect, or another doubt; inactive = no such curve, though single readings can be large; an effect the other way counts as inactive or inconclusive.

SMILES	BAZ2B block	HP1b chromo inh	PLK1 PBD block	G9a block	PI5P4Ka inh	JMJD2A Tudor inh
COc1ccc(CCNC(=O)Cn2nnc3ccccc3c2=O)cc1	12.0%	19.8%	-11.8%	70.8µM*	-4.2	-9.6%
O=C(O)c1cccc(S(=O)(=O)Nc2ccc(-c3ccccc3)cc2)c1	.	14.0%	-4.0%	.	-7.6	-19.9%
Cc1cc(C)cc(-n2ccnc2SCC(=O)Nc2ccccc2F)c1	28.2µM*	?	.	14.1µM*	.	?
O=C(CCCCCBr)N1CCC(CC2CC(c3ccc(Cl)cc3)=NO2)(C(=O)NCC2CCCCC2)CC1 (stereo unspecified)	-27.2%	42.6%	9.3%	?	2.2	-12.5%
COc1ccc2[nH]c(=O)c(CNc3ccccc3C)cc2c1	-1.2%	-2.3%	?	10µM*	-26.7	-27.4%
Cc1cc2oc(=O)cc(CN(C)Cc3ccccc3)c2cc1C(C)C	25.3%	30.4%	4.4%	-6.9%[2.33 µM]	-1.0	60.6%
CCn1c(C)cc(C=C2C(=O)c3ccccc3C2=O)c1C	-38.3%	3.2%	?	?	0.0	-14.5%
CC(=O)Oc1c(S(=O)(=O)c2ccc(C)cc2)c(C)nn1-c1ccccc1	-21.9%	26.4%	-28.7%	11.2µM*	5.4	-30.6%
Oc1cccc(/C=N/N2CCCCC2)c1O	-32.6%	19.2%	4.8%	44.7µM*	1.8	-26.8%
CCOc1ccc(NC(=O)CCn2c(=O)c3cccn3c3cccnc32)cc1	-9.7%	4.4%	.	-1.9%[59 µM]	.	-14.3%
O=[N+]([O-])c1ccc(Cl)c2cccnc12	-2.7%	14.4%	-23.1%	10.7%	4.0	-15.6%
CCCn1c(SCC(=O)Nc2nnc(C)s2)nnc1-c1ccoc1C	0.2%	-12.4%	26.7µM*	-13.5%[12.7 µM]	-20.0	50.1µM*
Cc1ccc(Oc2nc3ccccn3c(=O)c2/C=C(\C#N)c2nc3ccccc3s2)c(C)c1	-1.8%	55.0%	.	2.51µM*	.	2.4%
Cc1ccc(C(=O)CSc2ncnc3ccccc23)o1	-20.0%	-2.1%	-12.2%	25.1µM*	1.6	-4.2%
CC1CCN(S(=O)(=O)c2cc(C(=O)NCCc3ccccc3)n(C)c2)CC1	-16.7%	28.2%[57 µM]	.	2.8%[59 µM]	.	-14.1%
CN1CCN(CC(=O)c2ccccc2F)CC1	22.4µM*	?	-9.6%	4.47µM*	-9.5	6.31µM*
CSc1cc2c(s1)c1cnn(Cc3cccc(N)c3)c(=O)c1n2C	.	.	.	.	.	3.55µM*
Clc1ccccc1OCCCCN1CCCCC1	?	?	-10.0%	.	3.2	28.2µM*
CCOC(=O)c1cnc(Nc2nc3ccccc3o2)nc1CN1CCN(C)CC1	79.4µM*	-6.2%	-16.0%	55.7%[0.501 µM]	-1.3	?
N#C/C(=C/c1ccc(Br)o1)C(N)=S	?	.	.	31.6µM*	.	.
Cc1noc(NS(=O)(=O)c2ccc(NC(=O)c3cccc(S(=O)(=O)N(C)c4ccccc4)c3)cc2)c1C	.	16.5%	-8.0%	.	1.9	-29.9%
Cc1ccc(OCCC(=O)OCC(=O)Nc2ccc3c(c2)OCO3)cc1	-2.3%	30.0%	3.8%	-29.2%	-6.8	-20.1%
Cc1ccc(S(=O)(=O)N2[C@@H](c3cccc(Cl)c3)C(C(=O)O)=CC[C@H]2c2ccc(C(C)C)cc2)cc1	?	-4.4%	21.2µM*	-8.3%[2.33 µM]	-23.7	?
Cc1nc(Cc2nnc(SCC(=O)N3CCN(c4ccc(O)cc4)CC3)o2)cs1	-29.3%	-13.5%	1.6%	3.8%[12.7 µM]	-1.2	?
CCC1(C)OC(=O)N(CCCn2ccnc2C)C1(C)O (stereo unspecified)	3.4%	40.7%	-7.7%	5.8%	3.7	-5.3%
SMILES	BAZ2B block	HP1b chromo inh	PLK1 PBD block	G9a block	PI5P4Ka inh	JMJD2A Tudor inh
CN(Cc1ccccn1)C(=O)CC1C(=O)NCCN1Cc1ccc(F)cc1Cl (stereo unspecified)	56.2µM*	13.5%	-20.9%	.	-0.8	?
CSc1nsc(/C=C/Nc2cccc(Cl)c2)c1C#N	?	-12.0%	-7.3%	10µM*	-10.1	?
CC(=N\O)/C(CN(C)C)=N/O	0.4%	24.0%	-7.2%	?	-2.3	79.4µM*
CCc1ccc(-n2c(=O)c3sc4ccccc4c3n(CC(=O)NCc3ccccc3)c2=O)cc1	1.5%	33.8%	.	10.0%[59 µM]	.	-14.6%
Cc1ccc(S(=O)(=O)c2cn(CC(=O)Nc3ccc(F)cc3)c3cc4c(cc3c2=O)OCO4)cc1	1.3%	42.7%	.	-3.7%[59 µM]	.	0.0%
Cc1cccc(-c2nc3c4ccccc4n(Cc4cccc(Cl)c4)c(=O)n3n2)c1	-7.7%	-0.6%	.	4.5%[59 µM]	.	-14.7%
CC(=O)N(\C=C/C=C/C=C1\Sc2ccccc2C1=O)c1ccccc1	7.08µM*	12.6µM*	?	10µM*	-66.2*	7.94µM*
CCOc1ccc(N(C(C)C(=O)NCCSc2ccc(Cl)cc2)S(C)(=O)=O)cc1 (stereo unspecified)	11.6%	26.7%	.	15.7%[59 µM]	.	-2.8%
Cc1ccccc1OCCSc1nc2ccc(NC(=O)c3cccs3)cc2s1	2.1%	27.8%	.	11.1%[59 µM]	.	-1.0%
CCN(Cc1nc2ccccc2c(=O)[nH]1)Cc1nc2ccsc2c(=O)[nH]1	-27.0%	19.6%	-6.0%	14.1%	0.2	-30.1%
COC(=O)CCCC[C@@H]1O[C@H](CCc2ccccc2)Cc2[nH]c(=S)[nH]c(=O)c21	.	.	-7.6%	.	-3.3	.
Cc1cnc(NC(=O)CSc2ccc(Cl)cc2)s1	4.3%	28.3%	?	48.8%[12.7 µM]	-0.4	-22.2%
CCc1ccc2oc(C(=O)N(Cc3cccc(Cl)c3)Cc3ccco3)c(C)c2c1	11.1%	56.7%	.	56.0%[59 µM]	.	44.4%
CC1CCN(C(=O)COC(=O)c2cc([N+](=O)[O-])ccc2N2CCOCC2)CC1	8.6%	9.3%	-12.4%	-5.8%[0.501 µM]	-4.2	-5.5%
O=C(O)c1ccccc1-c1ccc(/C=C/c2cc(C(F)(F)F)[nH]c(=O)n2)o1	?	6.6%	13.7%	39.8µM*	?	-25.9%

Screens as filed in PubChem.
